These results are taken from PubChem BioAssay AID588405 (Sanford-Burnham Center for Chemical Genomics, 2011).

Structures are written as SMILES. “And” between values parts separate entries of the source, which are not always exact repeats. Identical values can stand only once. The campaign covered roughly 360,000 compounds. About 6,200 (1.7%) were called active. This excerpt belongs to a sample that is enriched for actives. Unmarked numbers belong to inactive results.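 How the source made its calls: active means inhibition of at least 50% at 20 µM; inactive means the rest.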

A short description of the test: inhibition of PEG-3 promoter activity – cell-based, HeLa, luciferase luminescence, primary screen (AID 588405). The following applies: HeLa PEG-Prom luciferase reporter, overnight, at 20 µM, active compounds read high. (Reporter assays use an easily measured gene product as a stand-in for the process of interest.)
One may read the inhibition as the change of the read-out against control, counted positive when it falls. On to `COC1C(O)C(C)OC(OC2CCC3(C=O)C(CCC4C3CCC3(C)C(C5=CC(=O)OC5)CCC43O)C2)C1O` (stereo not given), for which the inhibition is 105% (active).

Take `CN(C)CC1Oc2ccccc2OC1(O)c1ccccc1` (stereo not given): the inhibition is 103% (active).

Consider `O=C(NC(=S)N1C[C@H]2C[C@H](C1)c1cccc(=O)n1C2)c1ccc(F)cc1`, for which the inhibition was 10.8%.

`O=C(C1CC(=O)N(C2CCCC2)C1)N1CCC2(CC1)OCCO2` (stereo not given): the inhibition is -6.37%.

In the case of `COc1cc(OC)cc(C2(C#N)CCN(C)CC2)c1`, the inhibition was 16.1%.

In the case of `C[C@]12CC[C@H](O)C[C@H]1CC[C@@H]1C2CC[C@]2(C)[C@@H](C3=CC(=O)OC3)[C@@H](O)C[C@]12O` (stereo not given in full), the inhibition is 112% (active).

Regarding `Cc1ccc(C)c(NC2=NCCCS2)c1`, the inhibition is 4.99%.

As for `CCOC(=O)c1c(C)c(C(=O)N2CCC3(CC2)OCCO3)c(C)n1CC`, the inhibition is 13.1%.

On to `CCc1cccc2c(C#N)cn(CC(=O)N3CCOCC3)c12`, for which the inhibition was 16.4%.

As to `COC(=O)C1=C(c2ccc(F)cc2OCc2ccccc2)C[C@@H]2CC[C@H]1N2C(=O)NCc1ccc(C(C)(C)C)cc1`, the inhibition was 14.9%.

Turning to `COc1ccc(C(=O)CC2C(=O)N(C)C(=O)N(C)C2=O)cc1`, the inhibition was 13.1%.

As to `CC(=O)OC1C2(CC3N4C(=O)C5(CO)SSC4(CC31O)C(=O)N5C)OC(C)C(C)(C)C2=O` (stereo not given), the inhibition is 99.3% (active).

With `CCN1CCN(c2ccc([N+](=O)[O-])cc2C#N)CC1`, the inhibition was 13.3%.

Consider `CC(Cc1ccccc1)NCCC(c1ccccc1)c1ccccc1` (stereo not given), for which the inhibition is 69.5% (active).

Regarding `CCOc1ccc(-c2cc(C)[n+](CCN(CC)CC)c(-c3ccc(OCC)cc3)c2)cc1`, the inhibition was 53.3% (active).

For the compound `Cc1cc2ccccn2c1C(C[N+](=O)[O-])c1c(F)cccc1Cl` (stereo not given), the inhibition was 38.7%.

On to `O=c1[nH]c2ccccc2n1C1CCN(C(c2ccccc2)c2nnnn2Cc2ccccc2)CC1` (stereo not given), for which the inhibition was 71% (active).

In the case of `CSCCC(c1nnnn1C(C)(C)C)N1CCC(n2c(=O)[nH]c3ccccc32)CC1` (stereo not given), the inhibition was 17.6%.

On to `Cc1ccc(Cn2nnnc2CN2CCC(n3nnc4ccccc43)CC2)cc1`, for which the inhibition was 16.7%.

Consider `O=c1[nH]c2ccccc2n1C1CCN(C(c2ccnc3ccccc23)c2nnnn2Cc2ccccc2)CC1` (stereo not given), for which the inhibition is 60.1% (active).

Take `COc1ccc(N=Cc2c(O)n(C)c(=O)[nH]c2=O)cc1`: the inhibition was -20.6%.

Regarding `O=C(CSC1c2ccccc2-c2ccccc21)N/N=C/c1ccccc1`, the inhibition is 28.7%.

On to `O=C(OCCN1CCOCC1)C1(c2ccccc2)CCCC1`, for which the inhibition is 6.31%.

In the case of `Fc1ccc(C2N3CCCN23)cc1` (stereo not given), the inhibition was 2.08%.

For the compound `O=[N+]([O-])c1ccc(C2C3C(c4ccccc4)=NC4(CCCCC4)N32)cc1` (stereo not given), the inhibition was 23.4%.

As for `O=P(OC1=CCCCC1)(c1ccccc1)c1ccccc1`, the inhibition is 8.64%.

In the case of `CC(=O)Nc1ccccc1C(=O)OCC(=O)c1cccc2ccccc12`, the inhibition is -26.1%.

Turning to `O=C1NC(=O)N(c2ccc(F)cc2)C(=O)/C1=C/c1ccc2c(c1)CCCN2Cc1ccccc1`, the inhibition was 12.7%.

With `CCC(C)(O)C(=O)OC1C(=O)OC2CC3C(C)=CC(=O)C(O)C3(C)C3C4(O)OCC23C1C(C)C4O` (stereo not given), the inhibition was 100% (active).

In the case of `CC1(C)Cc2c(C#N)c(N3CCNCC3)nc(-c3ccco3)c2CS1`, the inhibition is 78.3% (active).

For `CC(C)N(CC#CCC1(O)c2ccccc2-c2ccccc21)C(C)C`, the inhibition was -15.7%.

As for `O=C1NCN(c2ccccc2)C12CCN(C(c1cccs1)c1nnnn1C1CCCCC1)CC2` (stereo not given), the inhibition was 22%.

With `CC1=C2C(=O)C3C(CC=C4CC(OC5OC(O)C(O)C(O)C5CO)CCC43C)C2CCC12OC1CC(C)CNC1C2C` (stereo not given), the inhibition is -7.24%.

For the compound `CCN1C(=O)NC(=O)C2(CCCC2)C1=O`, the inhibition is -7.97%.

For `CC12CCC(O)CC1CCC1C2CCC2(C)C(C(=O)CC(O)C(F)(F)F)CCC12` (stereo not given), the inhibition was -18.9%.

With `c1ccc(N2Cc3ccccc3-n3nncc3C2)nc1`, the inhibition was -7.56%.

In the case of `CCN(CC)C(=O)c1ccc(NC(=O)c2cc(-n3cnnc3)ccc2Cl)cc1`, the inhibition was 5.1%.

With `c1cc2c(cc1C1OCC3C(c4ccc5c(c4)OCO5)OCC13)OCO2` (stereo not given), the inhibition was -66.8%.

For the compound `CC(CC(C#N)(c1ccccc1)c1ccccc1)N1CCCCC1` (stereo not given), the inhibition is -0.65%.

As for `CCCCCn1c(=O)c(C(=O)NCc2ccccn2)c(O)c2ccccc21`, the inhibition was 15.5%.

`COC(=O)[C@@H]1C(OC(=O)c2ccccc2)CC2CCC1N2C` (stereo not given in full): the inhibition was -10.5%.

Turning to `C=CCn1c(O)c(/C=N/N2CCOCC2)c(=O)[nH]c1=S`, the inhibition was -0.23%.

Consider `Cc1cc(-c2ccc(N)c(C)c2)ccc1N`, for which the inhibition was -45.4%.

As for `CCN1c2nc3c(C)cccn3c(=O)c2CC2(C(=O)N(C)C(=O)N(C)C2=O)C1C` (stereo not given), the inhibition was 4.11%.

As for `CCOc1ccc(CN(CCCl)CCCl)cc1C(=O)OC`, the inhibition was 21.9%.

For the compound `CCN1CCN(Cc2cc(OC)c3c(c2)OCO3)CC1`, the inhibition is 14.7%.

In the case of `COP(=O)(OC)C(NC(=O)c1ccc(C)cc1)C(Cl)(Cl)Cl` (stereo not given), the inhibition was -13.6%.

As to `CC(C)CN1Cc2cc(N3CCCCC3)ccc2-n2nncc2C1`, the inhibition is -1.02%.

With `Nc1ccc([N+](=O)[O-])cc1`, the inhibition was -3.82%.

On to `COc1ccccc1NC(=O)N1C[C@@H]2C[C@@H](C1)c1cccc(=O)n1C2`, for which the inhibition is -1.31%.

Regarding `O=C(O)CCn1cc(C=C2C(=O)NC(=S)NC2=O)c(-c2cccc(Br)c2)n1`, the inhibition is -1.73%.

`CN1CCC(N(C)Cc2cccnc2)CC1`: the inhibition is -0.72%.

In the case of `CN(C)c1nc(N(C)C)nc(N(C#N)CCCl)n1`, the inhibition was -5.34%.

As to `CC1C(=O)OC2CCN3CC=C(COC(=O)C(C)(O)C1(C)O)C23` (stereo not given), the inhibition is -0.84%.

For `COc1cccc(C(c2nnnn2-c2ccc3c(c2)OCCO3)N2CCC3(CC2)C(=O)NCN3c2ccccc2)c1OC` (stereo not given), the inhibition was 45.9%.

On to `CNCC(O)c1cc(F)c(OCc2ccccc2)c(OCc2ccccc2)c1F` (stereo not given), for which the inhibition is 100% (active).

With `COC(=O)C1=C(c2ccc(Cl)c(C(F)(F)F)c2)C[C@@H]2CC[C@H]1N2C(=O)NC1CC1`, the inhibition was -0.39%.

For the compound `CN1CCN(Cc2ccccc2C(F)(F)F)CC1`, the inhibition was -6.7%.

As to `Cc1cc(OCc2cc(C(=O)O)oc2C)c2c3c(c(=O)oc2c1)CCCC3`, the inhibition was 0.36%.

Take `CN(C)C(=O)Oc1cc(OC(=O)N(C)C)cc(C(O)CNC(C)(C)C)c1` (stereo not given): the inhibition was 4.25% and -0.27%.

In the case of `CC1CC=CCC12C(=O)NC(=S)NC2=O` (stereo not given), the inhibition was 4.94%.

As to `COC(=O)C1=C(c2ccc3ccccc3c2)C[C@@H]2CC[C@H]1N2C(=O)NCCO`, the inhibition was -5.4%.

For `CC(=CCOc1ccc2ccc(=O)oc2c1)C1=CC(=O)C(C)(C)O1`, the inhibition was 62.4% (active).

Take `CC(C)n1c(=O)c(C=Nc2ccc(Br)cc2)c(O)n(Cc2ccco2)c1=O`: the inhibition was 8.27%.

As for `CC1=C(C(=O)Nc2ccccc2)S(=O)(=O)CCO1`, the inhibition is 9.24%.

`O=C1C2(Cl)C3(Cl)C4(Cl)C(Cl)(Cl)C5(Cl)C3(Cl)C1(Cl)C5(Cl)C24Cl` (stereo not given): the inhibition was 86.1% (active).

`COc1ccc(NC(=O)N2Cc3ccccc3-n3nncc3C2)cc1`: the inhibition was 7.2%.

Turning to `COc1ccc(-n2nnnc2C(c2cccc3ccccc23)N2CCC(n3c(=O)[nH]c4ccccc43)CC2)cc1` (stereo not given), the inhibition is 50.2% (active).

As to `CC1([N+](=O)[O-])COP(=O)(Nc2ccc(F)cc2)OC1` (stereo not given), the inhibition is 3.6%.

Turning to `O=C1NC(=O)N(CCc2ccc(F)cc2)C(=O)/C1=C/C=C/c1ccccc1`, the inhibition was 90.6% (active).

On to `C[C@H]1CN([C@@H](C)CO)C(=O)CCCn2nncc2CO[C@H]1CN(C)C(=O)Oc1cccc2ccccc12`, for which the inhibition is 9.28%.

For the compound `CC(=O)c1ccc(OC(NC(=O)Cc2ccccc2)C(Cl)(Cl)Cl)cc1` (stereo not given), the inhibition is -5.19%.

`N#CC1=C(N)Oc2c(c(=O)oc3ccccc23)C1c1ccccc1OC(=O)c1cccs1` (stereo not given): the inhibition is 19.6%.

As to `COc1cc(-n2c(=S)[nH]c3ccc(C)cc3c2=O)c(Cl)cc1Cl`, the inhibition was 30.3%.

Regarding `C[C@]12CCC3C(CC[C@H]4[C@H](O)[C@H](O)CC[C@]34C)C1CC[C@@H]2O` (stereo not given in full), the inhibition was 0.2%.

Regarding `CCCOC(=O)C1C2c3ccccc3C(c3ccccc32)C1C(=O)O` (stereo not given), the inhibition was 12.7%.

In the case of `CC1C2Cn3c(nc4ccccc43)C1N(C)O2` (stereo not given), the inhibition was -2.57%.

As for `COc1ccccc1N=C1SCCCN1C`, the inhibition is 4.44%.

For the compound `CCCCCCCCCCCCn1ccc(=N)cc1`, the inhibition is 72.5% (active).

For the compound `OC1/C(=C/c2ccc(C(F)(F)F)cc2)N2CCC1CC2` (stereo not given), the inhibition was -51.4%.
